HP1b chromo inh = blocks HP1-beta chromodomain binding to methylated histone tails; AlphaScreen HP1-beta / biotin-H3K9me3 peptide binding; Potency, µM (titrated, usually from 114 µM), actives largely listed as inhibitors; 0.56% of 390,000 active; further: nearly all actives have a fitted effect of over 70% in size
Target sequence (P83916 whole entry, looked up): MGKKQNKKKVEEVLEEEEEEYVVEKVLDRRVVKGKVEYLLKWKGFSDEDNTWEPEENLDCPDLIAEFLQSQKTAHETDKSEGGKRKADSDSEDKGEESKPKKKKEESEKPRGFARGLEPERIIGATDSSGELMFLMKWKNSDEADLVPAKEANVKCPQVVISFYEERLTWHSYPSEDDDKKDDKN
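HP1-beta protein (50 nM final) preincubated 30 min at room temperature with biotinylated H3(1-18)K9me3 peptide (50 nM) in PBS pH 7.4, 0.01% Tween-20, then compound added for 30 min. AlphaScreen streptavidin donor/nickel chelate acceptor beads (10 ug/mL final), 30 min dark, luminescence read.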
JMJD2A Tudor inh = inhibitors of human JMJD2A Tudor domain; O75164; AlphaScreen JMJD2A-Tudor / H3K4me3 peptide binding; Potency, µM (doses to about 114 µM), usual class: inhibitors; 4.4% of 390,000 active; further: nearly all actives have a fitted effect of over 50% in size
Sfp PPTase inh = inhibitors of Bacillus subtilis Sfp phosphopantetheinyl transferase. Q9F4F7. Biochemical Sfp PPTase activity, qHTS. Potency, µM, actives largely listed as inhibitors. 3.5% of 310,000 active. AID 1490;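 further: the enzyme is Sfp with the accession as filed and its product quenches rhodamine fluorescence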
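Sfp 15 nM + cpd, 15 min RT; start w/ rhodamine-CoA 5 uM, BHQ-2-YbbR 12.5 uM (final); 50 mM Hepes pH 7.6, 10 mM MgCl2, 0.01% NP-40, 0.01% BSA; read 525/598 nm at 0 and 30 min.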
G9a inh = inhibitors of human histone lysine methyltransferase G9a; G9a H3K9 monomethylation, AlphaScreen, 2 h; Potency, µM (top dose mostly 102 µM), hits mostly inhibitors; 8.8% of 350,000 active; AID 504332; further: nearly all actives have a fitted effect of over 75% in size
Target sequence (Q96KQ7 913-1193 limits assumed): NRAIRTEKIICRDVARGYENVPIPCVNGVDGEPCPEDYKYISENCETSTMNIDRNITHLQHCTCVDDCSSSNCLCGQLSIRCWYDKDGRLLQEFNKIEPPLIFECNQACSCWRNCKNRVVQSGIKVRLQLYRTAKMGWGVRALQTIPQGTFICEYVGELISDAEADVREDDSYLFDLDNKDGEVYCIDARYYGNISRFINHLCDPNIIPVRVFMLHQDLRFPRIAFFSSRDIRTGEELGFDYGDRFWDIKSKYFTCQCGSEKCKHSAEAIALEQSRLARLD
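Methyltransferase reactions run at room temperature for 2 h (20 nM enzyme, 500 nM biotin-H3K9 peptide, 20 uM SAM) after a 15 min compound preincubation; product detected by AlphaScreen beads and anti-H3K9me1 antibody.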
BAZ2B block = blocks human BAZ2B; Q9UIF8; AlphaScreen BAZ2B-H3K14Ac peptide displacement; Potency, µM (series often up to 114 µM), usual class: inhibitors; 4.4% of 360,000 active; further: nearly all actives have a fitted effect of over 60% in size
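Multi-concentration screen (max 110 uM) measuring displacement of acetylated histone H3 peptide from BAZ2B by AlphaScreen, using 50 nM protein, 50 nM peptide and 10 ug/mL streptavidin donor plus Ni-chelate acceptor beads.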
A number is an active result; i = inactive; ? = inconclusive; nt = no result shown; [ ] = remark or other dose. A selection: hits, their analogues and other compounds. The true share with any hit is near 12%. The call rests on the fitted dose curve; in most records, active means well fitted curve in the direction sought with a large enough effect; inconclusive means small, poorly fitted or top-dose-only effect, or another doubt; inactive means no such curve, though single readings can be large; an effect the other way counts as inactive or inconclusive.

SMILES | HP1b chromo inh | JMJD2A Tudor inh | Sfp PPTase inh | G9a inh | BAZ2B block
Cc1cccc(C(=O)NNC(=O)c2ccc(NS(=O)(=O)c3cccs3)cc2)c1C | i | i | nt | i[12.7 µM] | i
COc1ccc(OC)c2sc(NC(=O)C3=COCCO3)nc12 | i | i | i | i | i
CCN(C[C@H]1N[C@@](Cc2ccccc2)(C(=O)OC)[C@H]2C(=O)N(Cc3ccccc3)C(=O)[C@@H]12)C(=O)C1CCCCC1 | i | i | nt | nt | nt
CN(C(=O)C1CC1)C1CCS(=O)(=O)C1 (centres undefined) | i | i | nt | i | i
CC(=O)c1ccc(-c2ccc(C(=O)NCC3CCCO3)o2)cc1 (centres undefined) | i | i | nt | 79µM | i
CC(=O)Nc1cccc(NC(=O)CSc2nc(=O)n(CCN3CCOCC3)c3c2CCC3)c1 | i | i | nt | i | i
CC(Sc1nc(=O)cc(N)n1CCc1ccccc1)C(=O)Nc1ccc(Cl)cc1 (centres undefined) | i | i | nt | i | i
COc1ccc(-c2noc(CSc3nnc(-c4ccncc4)n3-c3cccc(C)c3)n2)cc1OC | i | i | nt | i | i
CN(C)CCNC(=O)c1ccc2c(c1)NC(=O)c1ccccc1S2 | i | i | i | 45µM | i
CCCSc1nnc(CSc2nc3ccccc3s2)n1-c1ccccc1 | i | i | i | i[0.501 µM] | i
COc1cccc(-n2c(CN3CCN(c4ccccc4)CC3)nc3ccc([N+](=O)[O-])cc3c2=O)c1 | i | ? | 28.2µM | 20µM | ?
CC(C)c1ccccc1OCC(=O)Nc1ccc2[nH]ncc2c1 | i | i | i | 71µM | i
Cc1[nH]n(-c2ccccc2)c(=O)c1N=Nc1ccccc1O | i | ? | i | ? | ?
COc1ccccc1Nc1nc(-c2cccc([N+](=O)[O-])c2)nc2ccccc12 | i | ? | 79µM | i[0.501 µM] | ?
CN1CCN(c2ccccc2/C=C2/C(=O)Nc3ccccc32)CC1 | i | i | i | 50µM | i
Cc1ccc(S(=O)(=O)n2nc(-c3ccco3)nc2SCc2ccccc2)cc1 | i | i | i | ? | ?
Cc1cccc(C)c1NC(=O)CSc1nnc(NC(=O)c2ccccc2C(=O)O)s1 | i | i | i | 50µM | i
CCOc1ccccc1OCC(=O)Nc1cc(S(=O)(=O)N2CCCCC2)ccc1OC | i | i | nt | i[0.501 µM] | i
CCCCNS(=O)(=O)c1ccc2nc(SCC(=O)c3ccccc3OC)[nH]c2c1 | i | i | i | 35.5µM | i
Cc1nnc(NC(=O)CCN2C(=O)/C(=C\c3ccccc3)SC2=S)s1 | i | i | i | 79µM | i
N#Cc1ccccc1NC(=O)CSc1nnc(-c2ccccc2)n1-c1ccccc1 | i | i | i | ? | i
CCOC(=O)c1ccc(CC(=O)c2ccc(O)c(O)c2O)o1 | ? | i | 6.3µM | nt | 32µM
CC1=CC2=NC(=O)/C(=C\c3cccn3CCOc3cc(C)cc(C)c3)C(=N)N2O1 | i | ? | ? | 40µM | ?
CC(C)C[C@@H](CN1C(=O)C(=O)NC[C@@H]1CC(C)C)NC(=O)Cc1ccccc1 | i | i | nt | nt | nt
CCOc1ccc(NC(=O)CN(C)C(=O)C(C)Oc2ccc(Cl)cc2)cc1OCC (centres undefined) | i | i | nt | nt | nt
SMILES | HP1b chromo inh | JMJD2A Tudor inh | Sfp PPTase inh | G9a inh | BAZ2B block
Cc1ccc(-c2nnc(NC(=O)c3ccc4c(c3)OCCO4)o2)c(C)c1 | i | i | nt | i | i
N#Cc1ccc(OCC(=O)N2CCN(S(=O)(=O)c3cccc(Cl)c3)CC2)cc1 | i | i | nt | i[12.7 µM] | i
CCN(CC)S(=O)(=O)c1ccc(NCc2ccccn2)nc1 | i | 71µM | i | 28µM | ?
Cn1c(CNC(=O)CSc2n[nH]c(-c3ccccc3)n2)nc2ccccc21 | i | i | nt | i | i
O=C(N=Nc1c(O)[nH]c2ccc(Br)cc12)c1ccccc1-n1cccc1 | ? | 16µM | i | 25µM | 32µM
CC(C)C[C@H](NC(=O)[C@H](CO)NC(=O)[C@H](C)NC(=O)[C@H](CCCN=C(N)N)NC(=O)[C@H](CCCN=C(N)N)NC(=O)[C@@H](N)CC(C)C)C(=O)NCC(=O)O | nt | nt | i | nt | nt
CCOC(=O)c1c(NC(=O)c2cccnc2Cl)sc(C(=O)N(C)C)c1C | i | i | i | 25µM | i
COC1(NC(=O)c2ccccc2)C(C)=CC(=O)C=C1C | ? | i | i | 45µM | i
Cc1cccnc1NC(=O)CNC(=O)c1ccccc1 | i | i | nt | i[12.7 µM] | i
CCC(C)C(=O)Nc1nc2ccc(S(C)(=O)=O)cc2s1 (centres undefined) | i | i[11.4 µM] | i | 31.6µM | i
